NCOA1 inh – SRC1 coactivator transcriptional activity inhibitors, primary screen, cell-based, luminescence; AID 588354, 2011; inhibition, % at 3.6 µM; HEK293 GAL4-SRC1 luciferase reporter; Nuclear receptor coactivator 1 (Homo sapiens), Q15788; 360,000 compounds, 0.12% hits;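 active = inhibition above the campaign mean plus 3 SD, with each screening campaign given its own cutoff, cut at about 60% in these data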
LRH-1 inv ag – LRH-1 (NR5A2) inverse agonists, primary screen, cell-based, luminescence, HEK293T, StAR-luciferase reporter | Nuclear receptor subfamily 5 group A member 2 (Homo sapiens), O00482 | LRH-1 transfected, 24 h | 360,000 compounds, 0.13% hits | inhibition, % at 3.6 µM | AID 602396, 2012;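 active = inhibition above the mean inhibition of all tested compounds plus 3 SD, cut at about 73% in these data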
COUP-TFII inh – NR2F2 transcriptional activity inhibitors, primary screen, cell-based, luciferase reporter, HEK293T, luminescence; AID 686940, 2013; inhibition, % at 8.6 µM; HEK293T NGFI-A luciferase reporter; 370,000 compounds, 0.7% hits;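 active = inhibition above a per-plate cutoff, mean inhibition of test wells between control levels plus 3 SD, cut at about 38% in these data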;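 also: cells cotransfected with COUP-TFII expression vector driving the NGFI-A reporter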
NCOA3 inh – SRC3 coactivator transcriptional activity inhibitors, primary screen, cell-based, luminescence | Nuclear receptor coactivator 3 (Homo sapiens), Q9Y6Q9 | AID 588352, 2011 | 360,000 compounds, 0.17% hits | HEK293 GAL4-SRC3 luciferase reporter | inhibition, % at 3.6 µM;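 active = inhibition above a per-campaign cutoff, the mean of all compounds plus 3 SD, cut at about 60% in these data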;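 also: higher means less SRC3-driven luciferase light from the GAL4 reporter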
GalR3 antagonist – GalR3 antagonists in HEK293 cells, primary screen, cell-based, fluorescence readout | Galanin receptor type 3 (Homo sapiens), O60755 | HEK293 GalR3-CNG cAMP membrane potential fluorescence; galR3 body fused to GalR1 C-terminus | inhibition, % at 3 µM | 360,000 compounds, 0.44% hits;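 active = inhibition above the screen-wide average plus 3 SD, cut at about 13% in these data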;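 also: forskolin and galanin both at EC90 stimulate the cells; cAMP rise reported by CNG channel membrane potential dye signal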
Target sequence (O60755 1-299 limits assumed): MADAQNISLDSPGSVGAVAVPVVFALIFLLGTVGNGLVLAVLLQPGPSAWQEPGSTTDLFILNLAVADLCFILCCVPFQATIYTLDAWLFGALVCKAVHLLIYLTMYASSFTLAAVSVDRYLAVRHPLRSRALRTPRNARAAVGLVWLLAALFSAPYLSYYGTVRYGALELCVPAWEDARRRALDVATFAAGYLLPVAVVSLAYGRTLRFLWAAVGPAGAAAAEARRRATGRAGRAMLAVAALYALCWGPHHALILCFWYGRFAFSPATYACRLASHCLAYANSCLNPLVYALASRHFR
SRC2 inh – inhibition of GAL4-SRC2 driven luciferase reporter, primary screen, SRC2 inhibitor project, cell-based, luminescence; HEK293 GAL4-SRC2 luciferase reporter; Nuclear receptor coactivator 2 (Homo sapiens), Q15596; 370,000 compounds, 0.17% hits; AID 651957, 2012; inhibition, % at 9 µM;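 active = inhibition above the mean inhibition of all tested compounds plus 3 SD, set per campaign, cut at about 52% in these data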
Gal4-VP16 ctr – Gal4-VP16 luciferase reporter inhibitors, counter-screen for COUP-TFII antagonist project, cell-based, luminescence, HEK293; shares compounds with COUP-TFII inh; inhibition, % at 8.5 µM; 2,500 compounds, 25% hits; in the data active = inhibition above about 13%
COUP-TFII conf – NR2F2 transcriptional activity inhibitors, confirmation, cell-based, luciferase reporter, HEK293, triplicate; shares compounds with COUP-TFII inh; HEK293 NGFI-A luciferase reporter, luminescence; inhibition, % at 8.5 µM; 2,500 compounds, 45% hits; AID 687008, 2013;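 active = mean inhibition over three repeats above a set limit taken from the earlier primary screen, cut at about 38% in these data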
Numbers stand for hits; i = inactive; nt = no result given; ! = not active in a repeat. This is a sample that favours compounds with a hit; in the whole collection about 1.1% have one here.

SMILES | NCOA1 inh | LRH-1 inv ag | COUP-TFII inh | NCOA3 inh | GalR3 antagonist | SRC2 inh | Gal4-VP16 ctr | COUP-TFII conf
CN(Cc1ccccn1)C(=O)c1cc(COc2ccc(F)c(F)c2)on1 | i | i | i | i | i | i | nt | nt
COC(=O)C1=CC(=O)C=C(OC)[C@@]12Oc1cc(C)cc(OC)c1C2=O | nt | nt | i | nt | nt | i | nt | nt
N#Cc1ccccc1N1CCN(C(=O)C2CCN(c3ncnc4c3sc3cccc(F)c34)CC2)CC1 | nt | nt | 57.6 | nt | nt | i | i | i
COc1ccc(C[C@H](N)C(=O)N[C@H]2[C@@H](O)[C@H](n3cnc4c(N(C)C)ncnc43)O[C@@H]2CO)cc1 | 94.3 | 102.0 | 98.8 | 95.0 | nt | 86.3 | 47.9 | 97.4
NC(=O)[C@H]1CC2(CC(c3cccc(NC(=O)COc4ccc(Cl)cc4)c3)=NO2)CN1C(=O)Cc1ccc([N+](=O)[O-])cc1 (stereo partly drawn) | i | i | 74 | i | i | i | i | 66
Cc1cc(N2CCN(S(=O)(=O)c3ccc(Cl)cc3)CC2)c2ccccc2n1 | i | i | 41 | i | i | i | i | i
CCOC(=O)c1cc2c(=O)n3cccc(C)c3nc2n(CC2CCCO2)c1=NC(C)=O (stereo not drawn) | i | i | 73! | i | i | i | i | i
COc1ccc(CNC(=O)c2sc(=O)n(Cc3ccc(C)cc3)c2C)cc1OC | i | i | i | i | i | i | nt | nt
O=C(Nc1ccccc1O)c1ccc(NS(=O)(=O)c2cccc3cccnc23)cc1 | i | i | 40 | i | i | i | i | 38
CCC[C@@H](/C=C/C(=O)OC(C)(C)C)Sc1ccc(OC)cc1 | nt | nt | i | nt | nt | i | nt | nt
Cc1ccccc1-c1ccc2c(c1)[C@@H]1C[C@H](N(C)C(=O)Nc3ccccc3)[C@H]([C@H](C)O)CN1CC2 | nt | nt | i | nt | i | i | nt | nt
Cc1nc(N2CCN(Cc3ccc4c(c3)OCO4)CC2)c2oc3ccccc3c2n1 | i | i | 83 | i | i | i | i | i
CC(=O)c1cn(CC(=O)Nc2ccccc2C)c2ccccc12 | i | i | 38 | i | i | i | i | i
CC(=O)c1ccc(NC(=O)c2ccc(C)c(S(=O)(=O)N3CCOCC3)c2)cc1 | i | i | i | i | i | i | nt | nt
COc1ccc(NC(=O)Cn2cc(C(C)=O)c3ccccc32)cc1 | i | i | 48 | i | i | i | i | i
O=C(CSc1nc2ccccc2[nH]1)NN=Cc1c(F)cccc1Cl | nt | nt | i | nt | nt | i | nt | nt
CCc1ccc(-c2nc(CSCC(=O)NCc3ccco3)c(C)o2)cc1 | i | i | 77 | i | i | 80 | i | i
O=C(Nc1cc(S(=O)(=O)N2CCCCC2)ccc1O)c1ccccc1NS(=O)(=O)c1ccc(F)cc1 | i | i | i | i | i | i | nt | nt
COC(=O)C1=C(C)N(C)C(=NCC2CC2)NC1CCc1ccccc1 (stereo not drawn) | nt | nt | i | nt | i | i | nt | nt
CN(C)c1ccc(/C=C2\CCC/C(=C\c3ccccc3)C2=O)cc1 | i | i | i | i | i | i | nt | nt
COC(=O)C[C@H]1CC[C@H]2[C@H](COc3ccc(NS(=O)(=O)c4ccccc4C)cc3C(=O)N2C)O1 | nt | nt | i | nt | nt | i | nt | nt
Cc1ccsc1C(=O)OCC(=O)NC1CCCCC1 | i | i | i | i | i | i | nt | nt
O=C(c1cc(COc2ccc3ncccc3c2)on1)N1CCC[C@H]1CO | i | i | 38 | i | i | i | i | i
CC(C)(C)c1ccc(C(=O)N2CCC2(C)C(=O)Nc2cnc3ccccc3c2)cc1 (stereo not drawn) | i | i | i | i | i | i | nt | nt
O=C(CN1CCN(C(=O)CNC(=O)c2ccc(-c3ccccc3)cc2)CC1)Nc1ccccc1Cl | i | i | 50 | i | i | i | i | i
SMILES | NCOA1 inh | LRH-1 inv ag | COUP-TFII inh | NCOA3 inh | GalR3 antagonist | SRC2 inh | Gal4-VP16 ctr | COUP-TFII conf
COc1ccc(NC(=O)c2ccc(S(=O)(=O)N(C)c3ccccc3)cc2)cn1 | i | i | 41 | i | i | i | i | i
CCOC(=O)N1CCN(C(=O)c2ccccc2NC(=O)c2ccc(C(C)(C)C)cc2)CC1 | i | i | i | i | i | i | nt | nt
COc1ccc(NC(=O)Cn2c(C)cc(=O)c3ccccc32)cc1 | i | i | 55 | i | i | i | i | i
CCN(CC)CC(C)(C)C(=O)/C=C/c1ccc(/C=C/C(=O)C(C)(C)CN(CC)CC)cc1 | i | 91 | 93 | i | 36 | 74 | 89 | 101
COC(=O)c1ccc(N2C(c3ccsc3)=Cc3cc4c(cc3C2CC(=O)c2ccco2)OCO4)cc1 (stereo not drawn) | nt | i | 43 | nt | i | i | i | i
Cc1cc(C(=O)Nc2cnc3ccccc3c2)ccc1[N+](=O)[O-] | i | i | i | i | i | i | nt | nt
Cc1nc2ccc(NC(=O)c3ccc(S(=O)(=O)N(C)c4ccccc4)cc3)cc2s1 | i | i | 49 | i | i | i | i | i
C=CC[n+]1c(-c2ccc(C)cc2)csc1Nc1ccc(NC(C)=O)cc1 | i | i | 52 | i | i | 84 | 83 | 81
O=C(Nc1ccc2c(c1)OCO2)c1ccc(Br)c(S(=O)(=O)N2CCCC2)c1 | i | i | 43 | i | i | i | i | i
CO[C@@H]1[C@H](O)CC[C@]2(O)CN(c3ccc(F)cc3)[C@](C)([C@H](O)CC=C(C)C)[C@@H]12 | nt | nt | i | nt | i | i | nt | nt
Cc1c(/C(O)=C2\C(=O)C(=O)N(CCCN(C)C)C2c2ccco2)cnn1-c1ccccc1 (stereo not drawn) | i | i | 49.1 | i | i | i | i | i
Cc1cc(NC2CCCC2)n2nc(C)c(-c3ccccc3)c2n1 | i | i | i | i | i | i | nt | nt
O=C(COCc1ccncc1)N1CCN(c2ccc(F)cc2Cl)CC1 | nt | nt | i | nt | nt | i | nt | nt
COc1ccc(Nc2nc(N3CCCC3)c3ccccc3n2)cc1 | i | i | i | i | i | i | nt | nt
COc1ccc(Cn2cc(COC(=O)NCC(C)C)nn2)cc1 | nt | nt | i | nt | nt | i | nt | nt
O=C(O)c1ccc(CSc2nnc(COc3ccccc3)o2)cc1 | i | i | i | i | i | i | nt | nt

Bioassay records as filed in PubChem BioAssay.
